Laboratory results published in PubChem BioAssay.
Unmarked numbers belong to inactive results. For some of these results: Measured potencies and affinities stand elsewhere. Active and inactive are the calls of the source. Unless noted, the rule behind the calls is not given here.

Columns and labels:
[1] = antimalarial activity against Dd2 strain (AID 2302;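 active = growth inhibition above 50% at the single 2 µM test dose, taken to imply half-maximal potency below 2 µM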;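 note: 0% = DMSO untreated growth and 100% = chloroquine plus artemisinin killed control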); details: P. falciparum Dd2 in RBCs, LDH growth readout, 72 h; at 2 µM; hits give high values
[2] = HepG2 cytotoxicity, primary screen, cytotoxicity control for P. falciparum antimalarial project, cell-based, ATP luminescence (AID 2303;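 active = inhibition above 50%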;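 note: 0% = DMSO wells and 100% = digitonin-killed cells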); details: HepG2 viability, 24-48 h, at 10 µM, hits give high values
[3] = molecular target: L-lactate dehydrogenase (Plasmodium falciparum (isolate CDC / Honduras)) (UniProt Q27743); experiment: PfLDH activity inhibition – cell lysate, 3D7 strain, counter-screen for P. falciparum growth inhibition project (AID 2304);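 note: 0% = vehicle and 100% = reference inhibitor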; details: P. falciparum 3D7 crude extract, LDH APAD/NBT absorbance; at 2 µM; hits give high values
[4] = inhibition of 3D7 malaria parasite growth – strain 3D7 (AID 2306);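 note: 0% = DMSO wells and 100% = chloroquine plus artemisinin control wells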; details: P. falciparum 3D7 erythrocytic growth, LDH absorbance, 72 h; at 2 µM; hits give high values
[5] = molecular target: Calcium-dependent protein kinase 1 (Plasmodium falciparum (isolate 3D7)) (UniProt P62344); experiment: PfCDPK1 kinase inhibitors, biochemical, TCAMS library (AID 1159585; cut-off not given, nearly all actives have IC50 up to about 0.98 µM;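 note: inhibitors leave more ATP so luminescence rises with inhibition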); details: recombinant PfCDPK1, Kinase-Glo ATP depletion luminescence
[6] = molecular target: Plasmodium falciparum protein kinase 6 (PK6, PF3D7_1337100) (UniProt Q8IDW1); experiment: PfPK6 kinase inhibitors, biochemical, TCAMS library (AID 1159586); details: recombinant PfPK6, Kinase-Glo ATP depletion luminescence
[7] = molecular target: Protein kinase 7 (PK7), Plasmodium falciparum 3D7 (PF3D7_0213400) (UniProt Q7YTF7); experiment: inhibition of Plasmodium PK7 catalytic activity – biochemical, TCAMS antimalarial set, Kinase-Glo luminescence (AID 1159587); details: recombinant PfPK7, Kinase-Glo ATP depletion luminescence
[8] = molecular target: Calcium-dependent protein kinase 4 (Plasmodium falciparum (isolate 3D7)) (UniProt Q8IBS5); experiment: PfCDPK4 kinase inhibitors, biochemical, TCAMS library (AID 1159588; cut-off not given, nearly all actives have IC50 up to about 0.91 µM); details: recombinant PfCDPK4, Kinase-Glo ATP depletion luminescence
Sequence of Calcium-dependent protein kinase 4 (Plasmodium falciparum (isolate 3D7)) (Q8IBS5 whole entry, looked up): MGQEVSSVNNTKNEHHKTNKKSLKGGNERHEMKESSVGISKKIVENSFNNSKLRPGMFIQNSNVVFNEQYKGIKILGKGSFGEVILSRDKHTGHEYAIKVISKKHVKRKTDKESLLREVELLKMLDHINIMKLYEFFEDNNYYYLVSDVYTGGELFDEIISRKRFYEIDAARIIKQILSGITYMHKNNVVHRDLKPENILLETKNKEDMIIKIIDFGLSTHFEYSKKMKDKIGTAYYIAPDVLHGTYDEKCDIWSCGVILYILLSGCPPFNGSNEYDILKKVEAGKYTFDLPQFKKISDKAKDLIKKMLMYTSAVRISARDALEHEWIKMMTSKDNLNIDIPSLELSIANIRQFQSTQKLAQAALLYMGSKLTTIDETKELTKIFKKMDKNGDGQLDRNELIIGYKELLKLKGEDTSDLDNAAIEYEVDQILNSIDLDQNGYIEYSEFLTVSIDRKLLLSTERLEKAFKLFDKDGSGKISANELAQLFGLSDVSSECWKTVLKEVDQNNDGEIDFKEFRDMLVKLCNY

Sequence of Plasmodium falciparum protein kinase 6 (PK6, PF3D7_1337100) (Q8IDW1 1-305): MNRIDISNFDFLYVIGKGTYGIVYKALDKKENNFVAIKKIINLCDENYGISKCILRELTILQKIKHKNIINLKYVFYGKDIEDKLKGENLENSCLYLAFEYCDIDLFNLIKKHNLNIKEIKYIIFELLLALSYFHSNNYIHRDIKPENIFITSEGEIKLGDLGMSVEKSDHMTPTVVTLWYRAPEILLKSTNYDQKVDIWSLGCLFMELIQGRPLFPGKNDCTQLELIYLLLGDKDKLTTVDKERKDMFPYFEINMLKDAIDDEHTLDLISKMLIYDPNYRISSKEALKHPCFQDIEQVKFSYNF
Sequence of Calcium-dependent protein kinase 1 (Plasmodium falciparum (isolate 3D7)) (P62344 whole entry, looked up): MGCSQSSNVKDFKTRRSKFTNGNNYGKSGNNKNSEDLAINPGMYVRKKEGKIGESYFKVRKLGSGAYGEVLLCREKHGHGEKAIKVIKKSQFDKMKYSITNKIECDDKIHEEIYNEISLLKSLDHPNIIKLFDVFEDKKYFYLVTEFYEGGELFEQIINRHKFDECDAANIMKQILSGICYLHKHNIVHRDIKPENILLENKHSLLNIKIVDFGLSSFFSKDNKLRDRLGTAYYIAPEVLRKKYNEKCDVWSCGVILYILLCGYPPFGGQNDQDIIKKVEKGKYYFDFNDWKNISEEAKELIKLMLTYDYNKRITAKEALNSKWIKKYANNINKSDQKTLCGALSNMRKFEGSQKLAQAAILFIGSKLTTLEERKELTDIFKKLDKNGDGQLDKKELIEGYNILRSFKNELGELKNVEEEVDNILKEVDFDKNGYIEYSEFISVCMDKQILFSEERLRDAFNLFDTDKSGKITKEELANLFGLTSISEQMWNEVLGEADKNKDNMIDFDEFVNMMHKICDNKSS
Sequence of L-lactate dehydrogenase (Plasmodium falciparum (isolate CDC / Honduras)) (Q27743 whole entry, looked up): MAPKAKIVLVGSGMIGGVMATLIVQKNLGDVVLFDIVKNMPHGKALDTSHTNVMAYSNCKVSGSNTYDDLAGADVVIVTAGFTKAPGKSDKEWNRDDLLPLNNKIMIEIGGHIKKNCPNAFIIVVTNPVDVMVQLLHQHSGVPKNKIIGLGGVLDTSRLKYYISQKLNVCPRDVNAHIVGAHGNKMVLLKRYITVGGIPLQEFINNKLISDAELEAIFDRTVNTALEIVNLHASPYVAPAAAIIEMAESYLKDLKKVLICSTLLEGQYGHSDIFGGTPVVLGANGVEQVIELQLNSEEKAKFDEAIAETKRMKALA
Sequence of Protein kinase 7 (PK7), Plasmodium falciparum 3D7 (PF3D7_0213400) (Q7YTF7 1-343): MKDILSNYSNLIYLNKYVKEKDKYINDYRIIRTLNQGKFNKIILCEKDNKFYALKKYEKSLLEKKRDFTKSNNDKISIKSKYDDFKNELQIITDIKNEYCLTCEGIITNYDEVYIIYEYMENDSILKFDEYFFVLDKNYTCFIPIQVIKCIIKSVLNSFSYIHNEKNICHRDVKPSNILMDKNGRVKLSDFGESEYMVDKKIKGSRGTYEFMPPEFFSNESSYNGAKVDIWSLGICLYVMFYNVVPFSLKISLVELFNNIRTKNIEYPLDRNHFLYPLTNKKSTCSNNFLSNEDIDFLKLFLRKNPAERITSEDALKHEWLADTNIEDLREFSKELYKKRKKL

SMILES | growth inhibition [1] | inhibition [2] | inhibition [3] | growth inhibition [4] | outcome [5] | outcome [6] | outcome [7] | outcome [8]
CN1CCC(Oc2ccc(CN3CC[C@H](NC(=O)c4cc(F)cc(F)c4)C3)c3ccccc23)C1 (stereo not given in full) | 23% | 26% | 5% | 98% (active) | inactive | inactive | inactive | inactive
O=C(CN(c1cccc(C(F)(F)F)c1)S(=O)(=O)c1ccc(Cl)cc1)NCCC(c1ccccc1)c1ccccc1 | 50% (active) | 14% | -2% | 94% (active) | inactive | inactive | inactive | inactive
O=C(Nc1cccc(CN2CCCN(Cc3cccc(O)c3)CC2)c1)c1ccc(-c2ccccc2)cc1 | 66% (active) | 28% | 3% | 101% (active) | inactive | inactive | inactive | inactive
COc1ccc(C(F)(F)F)cc1N1CCN(CCCCNC(=O)c2ccc(NC(=O)c3ccc(Cl)cc3)cc2)CC1 | 1% | 12% | 8% | 94% (active) | inactive | inactive | inactive | inactive
CCn1c(C)cc(C=C2SC(=Nc3ccccc3)NC2=O)c1C | 87% (active) | 27% | 3% | 90% (active) | inactive | inactive | inactive | inactive
COc1cc(C)ccc1N1CCN(CCCCNC(=O)c2ccc(NC(=O)c3ccc(Cl)cc3)cc2)CC1 | 31% | 30% | 4% | 99% (active) | inactive | inactive | inactive | inactive
CC[C@H](C)CNCc1ccc(OCc2cccc(COc3ccc(CNC[C@@H](C)CC)cc3I)c2)c(I)c1 | 60% (active) | 99% (active) | 7% | 99% (active) | inactive | inactive | inactive | inactive
COc1cc(NCC(C)CNCc2cn(Cc3ccccc3)c3ccccc23)nc2ccccc12 (stereo not given) | 55% (active) | 21% | -6% | 90% (active) | inactive | inactive | inactive | inactive
CCCNC(=O)c1ccnc(-c2ccc(CNC3Cc4ccccc4C3)cc2)c1 | 21% | 24% | -3% | 92% (active) | inactive | inactive | inactive | inactive
COc1cc(-c2nc3ccc(N4CCN(C)CC4)cc3[nH]2)cc(OC)c1OC | 15% | 6% | 0% | 87% (active) | inactive | inactive | inactive | inactive
COc1ccc2nccc([C@@H](O)CN3CCC(NC(=O)C(=Cc4ccc(C#N)cc4)c4ccc(-c5ccccc5)cc4)CC3)c2c1 | 84% (active) | 5% | -5% | 101% (active) | inactive | inactive | inactive | inactive
c1ccc(CN2CCCN(c3ccc4c(c3)CCN(Cc3ccc(-c5ncc[nH]5)cc3)CC4)CC2)cc1 | 73% (active) | 6% | 2% | 100% (active) | inactive | inactive | inactive | inactive
CC(C)C[C@H](NC(=O)OC(C)(C)C)C(=O)Nc1ccc(Cc2ccc(NC(=O)[C@H](CC(C)C)NC(=O)OC(C)(C)C)cc2)cc1 | 88% (active) | -5% | 0% | 94% (active) | inactive | inactive | inactive | inactive
CN(C)c1ccc(-c2csc(C(=O)NC3CCN(CCC(C)(C)C)C3)c2)cc1 (stereo not given) | 36% | 20% | 2% | 95% (active) | inactive | inactive | inactive | inactive
CCCCN(CCCC)CCCCCCNc1c2ccccc2nc2ccccc12 | 87% (active) | 49% | 7% | 95% (active) | inactive | inactive | inactive | inactive
COC(=O)C(C)NCC(=O)c1ccccc1 (stereo not given) | 23% | 5% | 4% | 97% (active) | inactive | inactive | inactive | inactive
c1cc2c3c(cccc3c1)NC(CCCCCCCCC1=Nc3cccc4cccc(c34)N1)=N2 | 6% | 14% | 0% | 93% (active) | inactive | inactive | inactive | inactive
CC(C)c1ccc(NC(=O)c2ccc(CN3CCCN(Cc4cccc(O)c4)CC3)cc2)cc1 | 58% (active) | 51% (active) | -4% | 100% (active) | inactive | inactive | inactive | inactive
O=c1[nH]c(Cc2ccccc2)nc2ccc(Cl)cc12 | 76% (active) | 13% | 3% | 92% (active) | inactive | inactive | inactive | inactive
O=C(NCc1cccnc1)C(c1cc2ccccc2o1)N1CCN(C(c2ccccc2)c2ccccc2)CC1 (stereo not given) | 81% (active) | 12% | 6% | 95% (active) | inactive | inactive | inactive | inactive
